{"source": "PubChem BioAssay AID463173", "about": "(ICCB-Longwood Screening Facility, Harvard Medical School, 2010)", "note": "The campaign covered roughly 52,000 compounds. About 4,300 (8.3%) were called active. Cut-off read from the data, not from the text of the source: active = survival mostly below about 52% (no sharp cut-off); inactive = mostly above about 56%. The list comes from a sample in which actives are over-represented; it also holds similar structures and randomly drawn compounds."}
{"system": "DeltatarO mutant", "test": "growth inhibition of S. aureus wild type versus tarO mutant, primary screen, teichoic acid synthesis inhibitors, RN4220, OD600 (AID 463173)", "settings": "OD600, 18 h, stronger effect = lower value, screened at 18.75 µg/mL (by protocol)"}
{"smiles": "Cc1ccc(NC(=O)c2oc3ccccc3c2NC(=O)C23CC4CC(CC(C4)C2)C3)cc1", "survival": "75% (inactive)"}
{"smiles": "CN=C1SC(CC(=O)NC)C(=O)N1C", "note": "(centres undefined)", "survival": "86% (inactive)"}
{"smiles": "Cc1ccccc1OCC(=O)N1CCC(c2nc3ccccc3s2)CC1", "survival": "51% (inactive)"}
{"smiles": "Cc1ccc(C2c3c(-c4ccccc4O)n[nH]c3C(=O)N2CCCO)cc1", "note": "(centres undefined)", "survival": "58% (inactive)"}
{"smiles": "O=C(CCn1nc(-c2ccccc2)c2ccccc2c1=O)Nc1ccccc1", "survival": "69% (inactive)"}
{"smiles": "Cc1ccc(-c2nc3ccc(Cl)cn3c2Nc2ccc3c(c2)OCCO3)s1", "survival": "107% (inactive)"}
{"smiles": "COc1ccc(N(C)C(=O)c2cc3c(s2)-c2c(C)cccc2OC3)c(OC)c1", "survival": "-1% (active)"}
{"smiles": "COc1ccc(-n2ccnc(NCc3ccc(C)cc3)c2=O)cc1OC", "survival": "94% (inactive)"}
{"smiles": "CC(C)N(C(=O)CSc1nnc(Cn2nnc3ccccc32)n1C)C(C)C", "survival": "81% (inactive)"}
{"smiles": "O=C(Nc1ccc(F)cc1)C1CCN(c2nc3ccccc3nc2C(F)(F)F)CC1", "survival": "118% (inactive)"}
{"smiles": "COc1cc(OC)cc(C(=O)Nc2ccc3nc(N4CCCCC4)cc(C)c3c2)c1", "survival": "31% (active)"}
{"smiles": "c1ccc(C2=NNC(c3nc4ccccc4[nH]3)C2)cc1", "note": "(centres undefined)", "survival": "60% (inactive)"}
{"smiles": "CCOC(=O)Cc1c(C)nc2cc(-c3ccc(C(C)(C)C)cc3)nn2c1C", "survival": "-4% (active)"}
{"smiles": "CC(=O)c1ccc(NC(=O)c2cc3c([nH]c2=O)CC(c2ccccc2)CC3=O)cc1", "note": "(centres undefined)", "survival": "63% (inactive)"}
{"smiles": "CN(C)c1ccc(-c2nc3ccccn3c2NC2CCCC2)cc1", "survival": "83% (inactive)"}
{"smiles": "CC1CCN(S(=O)(=O)c2ccc3c(c2)N(CC(=O)N2CCN(c4ccc(Cl)cc4)CC2)C(=O)CO3)CC1", "survival": "62% (inactive)"}
{"smiles": "Cc1cc(N2CCC(C)CC2)nc2ccc(NC(=O)CCC(=O)N3CCN(c4cccc(C(F)(F)F)c4)CC3)cc12", "survival": "31% (active)"}
{"smiles": "COC(=O)c1cc(NC(=O)Cn2nc(C)n3cccc3c2=O)cc(C(=O)OC)c1", "survival": "87% (inactive)"}
{"smiles": "CCCNC(=O)CSc1nc2ccccc2nc1Cc1ccc(Cl)cc1", "survival": "74% (inactive)"}
{"smiles": "COc1cc(OC)c(NC(=O)C2=C(C)C(=O)OC23CCN(C(C)=O)CC3)cc1Cl", "survival": "75% (inactive)"}
{"smiles": "CCNC(=O)C1CCCN(c2ncnc3onc(C)c23)C1", "note": "(centres undefined)", "survival": "101% (inactive)"}
{"smiles": "Cc1cccc(NC(=O)CCn2cnnn2)c1", "survival": "79% (inactive)"}
{"smiles": "Cc1cc2ncn(S(=O)(=O)c3ccc(S(=O)(=O)NCC4CCCO4)cc3)c2cc1C", "note": "(centres undefined)", "survival": "82% (inactive)"}
{"smiles": "Cc1ccccc1CNCc1c(C(=O)O)c(C)n(Cc2ccc(F)cc2Cl)c1C", "survival": "59% (inactive)"}
{"smiles": "Cc1ccc(NC(=O)CCNS(=O)(=O)c2ccc(Br)s2)cc1", "survival": "50% (active)"}
{"smiles": "Cc1ccc(NC(=O)C2CCN(c3nc4ccccc4nc3C(F)(F)F)CC2)cc1F", "survival": "46% (active)"}
{"smiles": "COC(=O)c1ccc(NC(=O)C(=O)NCCc2csc3nc(-c4ccccc4F)nn23)cc1", "survival": "76% (inactive)"}
{"smiles": "CC(=O)c1cccc(NC(=O)[C@H](Cc2ccccc2)N2Cc3ccccc3C2=O)c1", "survival": "67% (inactive)"}
{"smiles": "Cc1ccccc1CNC(=O)c1cc2cc(S(=O)(=O)N3CCCCC3)ccc2n1C", "survival": "102% (inactive)"}
{"smiles": "CCOc1ccc2c(c1)c(=O)c(C(=O)c1ccc3c(c1)OCO3)cn2Cc1ccc(F)cc1", "survival": "98% (inactive)"}
{"smiles": "COc1ccc(-n2c(SCC(=O)N3CCCc4ccccc43)nc3c([nH]c4ccccc43)c2=O)cc1", "survival": "101% (inactive)"}
{"smiles": "COc1ccc(Nc2c(-c3ccccn3)nc3ccc(Cl)cn23)cc1", "survival": "93% (inactive)"}
{"smiles": "CC(NC(=O)c1ccccc1)c1nc2ccccc2n1Cc1ccc(Cl)cc1", "note": "(centres undefined)", "survival": "83% (inactive)"}
{"smiles": "O=C(Nc1ccc(F)c(Cl)c1)N1CCC2(CC1)Oc1ccccc1C(=O)N2Cc1ccccc1F", "survival": "55% (inactive)"}
{"smiles": "COc1ccc(NC(=O)CN2C(=O)C(=O)c3ccccc32)c(OC)c1", "survival": "52% (active)"}
{"smiles": "Cc1oc(-c2cccc(Cl)c2)nc1CSCC(=O)O", "survival": "75% (inactive)"}
{"smiles": "Cc1ccc(NC(=O)CCn2cnc3onc(-c4ccc(F)cc4)c3c2=O)c(Br)c1", "survival": "102% (inactive)"}
{"smiles": "CCOc1ccc(-c2nnc(SCC(=O)Nc3cccc(C#N)c3)o2)cc1", "survival": "48% (active)"}
{"smiles": "Cc1nn(C(=O)COc2ccc(Cl)cc2)c(C)c1Sc1ccccc1", "survival": "87% (inactive)"}
{"smiles": "COC(=O)c1ccc(CSc2nc3ccncc3n2Cc2ccc(F)cc2)cc1", "survival": "93% (inactive)"}
{"smiles": "CCN1CC=C2C(C1)C(c1ccc(Cl)s1)C(C#N)=C(N)C2(C#N)C#N", "note": "(centres undefined)", "survival": "105% (inactive)"}
{"smiles": "Cc1cccc(-c2nc(SCc3ccc(Br)cc3)n3[nH]c(=O)cc3n2)c1", "survival": "92% (inactive)"}
{"smiles": "Cc1c(Cl)cccc1-c1ccc(CNCCSc2nnnn2-c2ccccc2)o1", "survival": "62% (inactive)"}
{"smiles": "COc1ccc(CCNC(=O)C(C)n2nc(C)c3sc4ccccc4c3c2=O)cc1OC", "note": "(centres undefined)", "survival": "110% (inactive)"}
{"smiles": "O=C(NCCc1csc2nc(-c3cccc(F)c3)nn12)c1ccc(Br)o1", "survival": "76% (inactive)"}
{"smiles": "COc1ccc(C(=O)Nc2ccccc2-c2nc3ccccc3s2)cc1OC", "survival": "7% (active)"}
{"smiles": "O=C(NCc1ccc2c(c1)CCN2C(=O)c1ccc(F)cc1)c1ccco1", "survival": "115% (inactive)"}
{"smiles": "CCOc1ccc(CCNC(=O)c2cc3c(-c4ccccc4F)nn(C)c3s2)cc1OCC", "survival": "67% (inactive)"}
{"smiles": "Cc1ccc2nc(Nc3cccc(Cl)c3C)c(-n3nc(C)cc3C)nc2c1", "survival": "123% (inactive)"}
{"smiles": "COc1ccc(OCC(=O)Nc2ccc(-c3nc4ncccc4o3)cc2)cc1", "survival": "84% (inactive)"}
{"smiles": "COC(=O)c1c(SC)nc2ccccc2c1OCc1cc(C)ccc1C", "survival": "144% (inactive)"}
{"smiles": "CCOC(=O)c1c(-c2ccc(C)cc2)csc1NC(=O)c1nc(SCC)ncc1Cl", "survival": "84% (inactive)"}
{"smiles": "Cc1cccc(C(=O)Nc2nnc(S(=O)(=O)N3c4ccccc4CC3C)s2)c1", "note": "(centres undefined)", "survival": "16% (active)"}
{"smiles": "Cc1ccc(-c2csc(=Nc3ccccc3)n2CCCO)cc1", "survival": "5% (active)"}
{"smiles": "Cc1cc2c(cc1C)-n1c(-c3ccccc3)c3c(=O)n(C)c(=O)n(C)c3c1C(c1ccco1)N2", "note": "(centres undefined)", "survival": "80% (inactive)"}
{"smiles": "CCC(c1nnnn1Cc1ccccc1)N(Cc1cccs1)Cc1cc2ccc(C)cc2[nH]c1=O", "note": "(centres undefined)", "survival": "103% (inactive)"}
{"smiles": "COc1cccc(CNC(=O)c2nn(C)c3c2CS(=O)(=O)c2ccccc2-3)c1", "survival": "74% (inactive)"}
{"smiles": "Cc1cccc(-c2noc(CNC(=O)c3ccc(C)cc3C)n2)c1", "survival": "37% (active)"}
{"smiles": "COc1cccc2cc(C(=O)N3CCCCC3)c(=O)oc12", "survival": "85% (inactive)"}
{"smiles": "O=C(Nc1nc2c(F)cc(F)cc2s1)c1ccc(S(=O)(=O)N2CCc3ccccc32)cc1", "survival": "115% (inactive)"}
{"smiles": "CCS(=O)(=O)c1ncc(N(Cc2ccc(F)cc2)Cc2ccco2)c(C(=O)Nc2cc(C)ccc2C)n1", "survival": "58% (inactive)"}
{"smiles": "CC(C)c1ccc(OCc2cc(=O)n3c4c(sc3n2)CCCC4)cc1", "survival": "73% (inactive)"}
{"smiles": "COc1ccc2cc3cc(C(=O)Nc4ccccc4C)oc3nc2c1", "survival": "116% (inactive)"}
{"smiles": "Cc1cccc(CSc2ccc3nnc(CCNS(=O)(=O)c4ccccc4)n3n2)c1", "survival": "68% (inactive)"}
